Each structure is given as a SMILES string. Where two headings read alike, the source gives them in different places. Among all 3,300 compounds or so, about 60 (2%) showed an effect of 50% or more. Many of the other results were omitted from the sample, so strong results are more common in it than they were.

This assay concerns HCoV-OC43. On the set-up: species or system RD; HTS, protection from HCoV-OC43 induced cell death, luminescent cell viability (CellCounting-Lite 2.0), inhibition rate. Particulars: 24 h post infection, 1 h compound pre-incubation, 10 µM, inhibitor.

As to `CC1(C)CC[C@]2(C(=O)O)CC[C@]3(C)C(=CC[C@@H]4[C@@]5(C)CC[C@H](O[C@@H]6O[C@H](C(=O)O)[C@@H](O)[C@H](O[C@@H]7OC[C@@H](O)[C@H](O)[C@H]7O[C@@H]7O[C@H](CO)[C@@H](O)[C@H](O)[C@H]7O)[C@H]6O)C(C)(C)[C@@H]5CC[C@]43C)[C@@H]2C1` [Oleanolic acid-3-O-glucosyl(1-2)xylyl(1-3)glucosiduronic acid], the “OC43 Inhibition rate” value was -0.1%.

For `CC(=O)c1ccc2ccccc2c1` [2-Acetonaphthone], the “OC43 Inhibition rate” value is -1.5%.

Take `c1cncnc1` [Pyrimidine]: the “OC43 Inhibition rate” value is recorded as -0.5%.

For the compound `Nc1nc(O)c2[nH]nnc2n1` [8-Azaguanine], the “OC43 Inhibition rate” value came out at 54.4%.

Take `C/C=C/C=C/C(=O)O` [Potassium sorbate]: for the setting “OC43 Inhibition rate, 24 h”, the “OC43 Inhibition rate” value amounted to 1.3%.

As to `C=C1CCC2(C(C)C)CC12` (stereo not shown) [Sabinene], the “OC43 Inhibition rate” value was -0.5%.

Consider `C[C@@H](O)CC(=O)O` [(R)-3-Hydroxybutanoic acid], for which, under “OC43 Inhibition rate, 24 h”, the “OC43 Inhibition rate” value is on record as -0.8%.

On to `CC(=O)[C@H]1CC[C@H]2[C@@H]3CC=C4C[C@@H](O)CC[C@]4(C)[C@H]3CC[C@]12C` [Pregnenolone], for which the “OC43 Inhibition rate” value stood at 1.3%.

Regarding `C[C@H]1[C@H]2CC[C@H]3[C@@H]4CC=C5C[C@@H](N(C)C)CC[C@]5(C)[C@H]4CC[C@]23CN1C` [Conessine], the “OC43 Inhibition rate” value came to 52.4%.

For the compound `C[C@]12CC[C@H]3[C@@H](CC=C4C[C@@H](O)CC[C@@]43C)[C@@H]1CC[C@@H]2C(=O)CO` [21-Hydroxypregnenolone], the “OC43 Inhibition rate” value is -0.2%.

For `CC1(C)CC[C@]2(C(=O)O)CC[C@]3(C)C(=CC[C@@H]4[C@@]5(C)CC[C@@H](O)C(C)(C)[C@@H]5CC[C@]43C)[C@@H]2C1` [3-Epioleanolic acid], the “OC43 Inhibition rate” value is on record as -0.6%.

Turning to `OC1OC[C@@H](O)[C@H](O)[C@@H]1O` (stereo partly drawn) [D-Lyxose], the “OC43 Inhibition rate” value was -0.4%.

On to `C=C1C(=O)[C@]23[C@H](O)[C@H]1CC[C@H]2[C@@]12CO[C@]3(O)[C@@H](O)[C@@H]1C(C)(C)CC[C@@H]2O` [Oridonin], for which the “OC43 Inhibition rate” value turned out to be 17.2%.

With `C=C1C(=O)[C@@]23[C@H](O)C[C@@H]4C(C)(C)CC[C@H](O)[C@@]4(CO)[C@@H]2CC[C@@H]1[C@H]3O` [Kamebakaurin], the “OC43 Inhibition rate” value was -2.9%.

As to `C=C1C(=O)[C@@]23[C@@H]4OC5O[C@@]2(O)[C@@H](O)[C@@H]2C(C)(C)CC[C@@H](O)[C@]52[C@@H]3CC[C@@H]14` [ponicidin], the “OC43 Inhibition rate” value amounted to 75.9%.

With `CC(C)(CC(=O)O)CC(=O)O` [3,3-Dimethylglutaric acid], the “OC43 Inhibition rate” value was -0.3%.

Turning to `C/C=C(/C)C(=O)O[C@@H]1c2c(ccc3ccc(=O)oc23)OC(C)(C)[C@@H]1OC(=O)/C(C)=C\C` [(-)-Anomalin], the “OC43 Inhibition rate” value is given as 32.9%.

For `C/C=C(/C)C(=O)OC(C)(C)[C@@H]1Cc2c(ccc3ccc(=O)oc23)O1` [Columbianadin, columbianadin], the “OC43 Inhibition rate” value stood at 107.6%.

With `C/C=C(\C)C(=O)OC1c2c(ccc3ccc(=O)oc23)OC(C)(C)C1OC(=O)/C(C)=C/C` (stereo not shown) [Praeruptorin B], the “OC43 Inhibition rate” value is listed as 7.3%.

(Values after PMC12431657, “Discovery and mechanistic insights of dibenzoylmethane as a broad spectrum inhibitor of coronavirus” (PLOS Pathogens, 2025).)
